The values that follow come from PubChem BioAssay (Tox21).

Records with an inconclusive call do not appear. A number with no mark means an inactive call. The source made the active and inactive calls. The call rests on the fitted dose curve; in most records, active means well fitted curve in the direction sought with a large enough effect in the repeat runs; inconclusive means weak or mixed curves; inactive means no such curve, though single readings can be large; an effect the other way counts as inactive or inconclusive.

Assay [1] can be described thus: A CellTox Green Cytotoxicity Assay to monitor cytotoxicity in HEK293 cells - 40 hour (AID 1224871). Further: nearly all actives have a fitted effect of over 45% in size. Further: potency means the concentration at half of the fitted maximal effect. In outline: (§1)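 Cytotoxicity was tracked continuously in HEK293 cells by a DNA-binding dye excluded from viable cells. Compounds were transferred in DMSO 5 h after seeding; fluorescence was recorded at intervals up to 40 h.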
The nature of assay [2]: qHTS RealTime-Glo MT Cell Viability Assay in HEK293 cells - 16 hour (AID 1224872). Further: nearly all actives have a fitted effect of over 50% in size. Further: potency means the concentration at half of the fitted maximal effect. In outline:
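HEK293 cells seeded with NanoLuc/prosubstrate reagent, rested 5 h at 37 C, then dosed and kept at 37 C up to 40 h. Nonlytic real-time luminescence from viable cells read at 0, 8, 16, 24, 32 and 40 h.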

A short description of assay [3]: qHTS RealTime-Glo MT Cell Viability Assay in HepG2 cells - 8 hour (AID 1224873). Further: nearly all actives have a fitted effect of over 55% in size. Further: potency means the concentration at half of the fitted maximal effect. Put shortly:
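Real-time viability: cells seeded at 600 per well together with NanoLuc and cell-permeant prosubstrate, compounds added after 5 h incubation. Luminescence tracked at 0, 8, 16, 24, 32 and 40 h of exposure.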

Assay [4] in a line: qHTS RealTime-Glo MT Cell Viability Assay in HEK293 cells - 40 hour (AID 1224874). Further: nearly all actives have a fitted effect of over 50% in size. Further: potency means the concentration at half of the fitted maximal effect. The settings on record: RealTime-Glo luminescence; max response: hits give low values. Put shortly: (§2)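 Nonlytic bioluminescent viability monitoring. HEK293 at 600 cells/well with reagent; 5 h settle; compound transfer by pintool; plates held at 37 C and read at set time points.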
The nature of assay [5]: A CellTox Green Cytotoxicity Assay to monitor cytotoxicity in HEK293 cells - 24 hour (AID 1224875). Further: nearly all actives have a fitted effect of over 45% in size. Further: potency means the concentration at half of the fitted maximal effect. Put shortly:
as §1

Assay [6] is described as follows: A CellTox Green Cytotoxicity Assay to monitor cytotoxicity in HepG2 cells - 16 hour (AID 1224876). Further: nearly all actives have a fitted effect of over 45% in size. Further: potency means the concentration at half of the fitted maximal effect. In outline: (§3)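 Real-time, homogeneous cytotoxicity readout: dead-cell DNA staining by CellTox Green in HepG2 monolayers, fluorescence measured at timed intervals up to 40 h of continuous compound exposure.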
Assay [7] is described as follows: qHTS RealTime-Glo MT Cell Viability Assay in HepG2 cells - 32 hour (AID 1224877). Further: nearly all actives have a fitted effect of over 55% in size. Further: potency means the concentration at half of the fitted maximal effect. In outline: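 HepG2 cells (600/well) were dispensed with RealTime-Glo reagents, incubated 5 h at 37 °C, then treated with compounds in DMSO for up to 40 h. Nonlytic NanoLuc luminescence reflecting viable cells was read at each stated time point.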
The nature of assay [8]: A CellTox Green Cytotoxicity Assay to monitor cytotoxicity in HepG2 cells - 24 hour (AID 1224878). Further: nearly all actives have a fitted effect of over 45% in size. Further: potency means the concentration at half of the fitted maximal effect. Put shortly:
as §3

The nature of assay [9]: A CellTox Green Cytotoxicity Assay to monitor cytotoxicity in HepG2 cells - 40 hour (AID 1224879). Further: nearly all actives have a fitted effect of over 40% in size. Further: potency means the concentration at half of the fitted maximal effect. In outline:
as §3

Assay [10] is described as follows: qHTS RealTime-Glo MT Cell Viability Assay in HEK293 cells - 0 hour (AID 1224880). Put shortly: as §2
On the % scale 0 is the no-effect control and ±100 the full control effect.

Turning to `CNC(=O)c1cnn(-c2nc(N)c3ncn([C@@H]4O[C@H](CO)[C@@H](O)[C@H]4O)c3n2)c1`, the Potency entry in assay [1], in assay [2], in assay [3], in [5], in [6] and in assay [7] was “inactive” in each case. Besides, the Potency entry in assay [8] and in assay [9] was “inactive” in each case. For the same compound, the max response in [4] is 4.42%.
Turning to `COC(=O)CS`, the Potency result in assay [1], in assay [2], in assay [3], in assay [5], in assay [6] and in assay [7] was “inactive” in each case. The Potency entry in assay [8], in [9] and in assay [10] was “inactive” each time. In addition, the max response in assay [4] was 0.933%.
In the case of `COc1ccccc1Oc1c(NS(=O)(=O)c2ccc(C(C)(C)C)cc2)nc(-c2ncccn2)nc1OCCO`, the Potency result in [1], in [2], in assay [3], in assay [5], in assay [6] and in assay [7] was “inactive” each time. Besides, the Potency entry in [8], in [9] and in [10] was “inactive” throughout. The max response in assay [4] is -19.3%.
For `Cc1ccco1`, the Potency result in assay [1], in [2], in [3], in assay [5], in assay [6] and in assay [7] was “inactive” each time. Besides, the Potency result in [8], in assay [9] and in assay [10] was “inactive” throughout. Moreover, in assay [4], the max response was 15.4%.
With `O=C1NC(=O)c2cc([N+](=O)[O-])ccc21`, the Potency entry in assay [1], in assay [2], in [3], in assay [5], in assay [6] and in [7] was “inactive” throughout. Also, the Potency result in assay [8] and in [9] was “inactive” each time. The max response in assay [4] was 2.79%.
Take `COc1ccc(OC(=O)N(CC(=O)O)Cc2ccc(OCCc3nc(-c4ccccc4)oc3C)cc2)cc1`: the Potency result in assay [1], in [2], in assay [3], in assay [5], in [6] and in [7] was “inactive” throughout. Moreover, the Potency entry in assay [8], in [9] and in assay [10] was “inactive” throughout. For the same compound, the max response in assay [4] is -9.99%.
On to `C1COC1`, for which the Potency result in assay [1], in assay [2], in assay [3], in assay [5], in assay [6] and in assay [7] was “inactive” each time. Also, the Potency result in assay [8] and in assay [9] was “inactive” in each case. In assay [4], the max response was 6.53%.
Regarding `C=CC(C)(CCC=C(C)C)OC(=O)CC(C)C` (stereo not given), the Potency result in [1], in assay [2], in [3], in [5], in assay [6] and in assay [7] was “inactive” each time. In addition, the Potency result in [8] and in assay [9] was “inactive” throughout. In addition, the max response in assay [4] is 7.92%.
On to `N#[N+]c1ccc2c(S(=O)(=O)[O-])cccc2c1O`, for which the Potency result in assay [1], in assay [2], in assay [3], in [5], in assay [6] and in [7] was “inactive” in each case. Also, the Potency result in [8], in assay [9] and in [10] was “inactive” each time. For the same compound, in [4], the max response is -19.6%.
Take `CC1(C)[C@@H](OC(=O)CCC(=O)O)CC[C@]2(C)[C@H]3C(=O)C=C4[C@@H]5C[C@@](C)(C(=O)O)CC[C@]5(C)CC[C@@]4(C)[C@]3(C)CC[C@@H]12`: the Potency result in [1], in assay [2], in assay [3], in assay [5], in [6] and in assay [7] was “inactive” in each case. Also, the Potency result in [8], in assay [9] and in [10] was “inactive” each time. Moreover, the max response in assay [4] is 10.8%.
With `Cc1cc(C)cc(N)c1`, the Potency result in assay [1], in assay [2], in [3], in [5], in assay [6] and in assay [7] was “inactive” throughout. The Potency result in assay [8], in assay [9] and in [10] was “inactive” in each case. Also, in assay [4], the max response is -4.23%.
For the compound `CC(C)=CCC/C(C)=C/CC/C(C)=C/CCC(=O)OC/C=C(\C)CCC=C(C)C`, the Potency result in [1], in [2], in assay [3], in [5], in assay [6] and in assay [7] was “inactive” each time. For the same compound, the Potency entry in assay [8], in [9] and in assay [10] was “inactive” in each case. Also, the max response in [4] was 2.19%.
In the case of `CC1=C(CC=O)C(C)(C)CCC1`, the Potency entry in assay [1], in [2], in [3], in assay [5], in assay [6] and in assay [7] was “inactive” each time. In addition, the Potency result in assay [8] and in assay [9] was “inactive” each time. Also, the max response in assay [4] is -9.82%.
As for `CCCCCCCCCCCCCCN(CCO)CCO`, the Potency was 38.9 µM (active) in assay [1]; 49 µM (active) in assay [2]; 54.9 µM (active) in [3]; 19.5 µM (active) in assay [4]; 43.6 µM (active) in [5]; 49 µM (active) in assay [6]. The Potency in assay [7] was 19.5 µM (active); in assay [8], 24.5 µM (active); in assay [9], 13.8 µM (active).
Take `Cc1ccc(CO)cc1`: the Potency result in assay [1], in assay [2], in [3], in assay [5], in assay [6] and in assay [7] was “inactive” each time. Further, the Potency entry in [8], in assay [9] and in assay [10] was “inactive” each time. Moreover, in [4], the max response is 18.5%.
As for `CCOc1cccc(-n2cc(C(=O)N3CCN(c4cc(C(=O)O)c5ccccc5c4)CC3)nc2-c2ccc(C)cc2)c1`, the Potency entry in assay [1], in [2], in assay [3], in assay [5], in [6] and in assay [7] was “inactive” in each case. The Potency entry in assay [8] and in assay [9] was “inactive” throughout. Also, the max response in assay [4] was 7.68%.
On to `c1ccc(C[n+]2cccc3ccccc32)cc1`, for which the Potency entry in assay [1], in assay [2], in [3], in assay [5], in assay [6] and in assay [7] was “inactive” in each case. The Potency result in [8] and in [9] was “inactive” each time. Moreover, the max response in [4] was -28.8%.
On to `O=C(/C=C/c1ccc(O)c(O)c1)O[C@@H]1C[C@@](OC(=O)/C=C/c2ccc(O)c(O)c2)(C(=O)O)C[C@@H](O)[C@@H]1O`, for which the Potency result in assay [1], in assay [2], in assay [3], in assay [5], in assay [6] and in assay [7] was “inactive” each time. For the same compound, the Potency result in [8] and in [9] was “inactive” each time. For the same compound, the max response in assay [4] was 3.32%.
For `OC(CCN1CCCC1)(c1ccccc1)C1CCCCC1` (stereo not given), the Potency result in [1], in assay [2], in assay [3], in [5], in [6] and in assay [7] was “inactive” in each case. For the same compound, the Potency entry in assay [8] and in assay [9] was “inactive” each time. Moreover, the max response in [4] is -3.9%.
Turning to `CCCCCC[C@@H](O)C/C=C\CCCCCCCC(=O)OCC(O)CO` (stereo not given in full), the Potency entry in assay [1], in assay [2], in assay [3], in assay [5], in [6] and in assay [7] was “inactive” in each case. Moreover, the Potency result in assay [8], in assay [9] and in [10] was “inactive” throughout. For the same compound, the max response in assay [4] is 10.7%.
